High-throughput results (PubChem)
The list is not random: actives were taken first. Their share in the collection is about 22%.
CYP2C9 activ = CYP2C9 (human) activation. recombinant CYP2C9, luciferin-H conversion, luminescence; stronger effect = higher value; factor 1 = untreated enzyme, 0 = blocked. 96,000 compounds, 1.4% hits. P11712. AID 1024. activation factor at 5 µM;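 active = activation factor of 2 or more for CYP2C9 at a 5 µM dose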
CYP2C19 activ = cytochrome P450 2C19 (human) activation; 96,000 tested, under 10 active; P33261; activation factor at 5 µM; AID 1025; recombinant CYP2C19, luciferin-H EGE luminescence; stronger effect = higher value; 0 = fully inhibited enzyme, 1 = untreated enzyme;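 active = activation factor of at least 2 at 5 µM in the primary screen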
Target sequence (P33261 whole entry, looked up): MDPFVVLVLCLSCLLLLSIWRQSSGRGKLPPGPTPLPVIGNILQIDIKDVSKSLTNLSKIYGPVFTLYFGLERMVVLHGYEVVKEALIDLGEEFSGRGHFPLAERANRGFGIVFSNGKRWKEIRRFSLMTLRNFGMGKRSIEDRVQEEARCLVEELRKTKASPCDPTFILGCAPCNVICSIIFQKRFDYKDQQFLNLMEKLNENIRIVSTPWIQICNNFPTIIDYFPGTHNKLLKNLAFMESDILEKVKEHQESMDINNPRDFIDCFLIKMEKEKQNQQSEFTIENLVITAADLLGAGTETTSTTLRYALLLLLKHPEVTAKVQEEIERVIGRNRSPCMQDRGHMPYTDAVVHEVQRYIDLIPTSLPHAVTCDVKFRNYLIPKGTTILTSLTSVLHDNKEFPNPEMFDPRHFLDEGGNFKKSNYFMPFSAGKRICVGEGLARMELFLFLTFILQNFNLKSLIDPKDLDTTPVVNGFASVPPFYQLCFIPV
CYP2C9 inhib = inhibitors of human CYP2C9; CYP2C9 Supersomes, luciferin-H conversion, luminescence; 96,000 compounds, 20% hits; AID 777; inhibition, % at 5 µM;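 active = blocking of liver enzyme CYP2C9 beyond about 50% at 5 µM, limit read from the data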
CYP2C19 inhib = blocks human cytochrome P450 2C19; CYP2C19 Supersomes, luciferin-H EGE luminescence, 30 min; inhibition, % at 5 µM; 96,000 compounds, 21% hits; P33261;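 active = CYP2C19 inhibition above a set limit at 5 µM in the primary screen, cut at about 50% in these data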
Measles CPE = protection of cells from measles virus | Measles virus-infected cells, CPE protection, absorbance | protection (pct of control), % at 4 µM | 140,000 compounds, 1.5% hits | AID 841; in the data active = protection mostly above about 24%, no sharp cut-off; inactive = mostly below about 26%
Hits are given with their value.

`Cc1ccc(S(=O)(=O)NCCCOC(=O)Nc2ccncc2)cc1` gave CYP2C9 activ inactive, CYP2C19 activ inactive, CYP2C9 inhib 100, CYP2C19 inhib 92 and Measles CPE inactive.
Screening COC(C(=O)Nc1ccc(F)cc1F)c1ccccc1 (centres undefined) returned CYP2C9 activ inactive, CYP2C19 activ inactive, CYP2C9 inhib inactive, CYP2C19 inhib inactive and Measles CPE inactive.
Screening CN(C)c1cccc2c(C=C(C#N)C#N)ccc(N(C)C)c12 returned Measles CPE inactive.
Screening COc1ccc(OC)c(C2C(C#N)=C(N)Oc3cc(N)ccc32)c1 (centres undefined) returned CYP2C9 activ inactive, CYP2C19 activ inactive, CYP2C9 inhib 92, CYP2C19 inhib 94 and Measles CPE inactive.
For O=S(=O)(c1cccc(-c2nc3ccccc3s2)c1)N1CCOCC1 the results were CYP2C9 activ inactive, CYP2C19 activ inactive, CYP2C9 inhib inactive, CYP2C19 inhib inactive and Measles CPE inactive.
For COc1ccc2c(C)cc(SCC(=O)N3CCOCC3)nc2c1 the results were CYP2C9 activ inactive, CYP2C19 activ inactive, CYP2C9 inhib inactive, CYP2C19 inhib 68 and Measles CPE inactive.
For COc1ccc(C(=O)NCc2nnc(SCC(=O)Nc3nc4ccccc4s3)o2)cc1OC the results were Measles CPE inactive.
Screening O=C(NCc1ccccn1)C1CCN(S(=O)(=O)N2CCCC2)CC1 returned CYP2C9 activ inactive, CYP2C19 activ inactive, CYP2C9 inhib inactive, CYP2C19 inhib inactive and Measles CPE inactive.
For COc1ccc(C(=O)Nc2oc(-c3ccccc3)c(-c3ccccc3)c2C#N)cc1 the results were CYP2C9 activ inactive, CYP2C19 activ inactive, CYP2C9 inhib 77, CYP2C19 inhib inactive and Measles CPE inactive.
Screening CN(C)S(=O)(=O)c1ccc(Cl)c(NC(=O)c2ccncc2)c1 returned Measles CPE inactive.
`COc1ccc(C(=O)Nc2oc(-c3ccccc3)c(-c3ccccc3)c2C#N)cc1OC` gave CYP2C9 activ inactive, CYP2C19 activ inactive, CYP2C9 inhib 74, CYP2C19 inhib inactive and Measles CPE inactive.
COc1cc2cc(CN(Cc3nnnn3Cc3ccccc3)CC3CCCO3)c(=O)[nH]c2cc1OC (centres undefined) was read as CYP2C9 activ inactive, CYP2C19 activ inactive, CYP2C9 inhib 68, CYP2C19 inhib 98 and Measles CPE inactive.
Cc1ccc(-c2cc(C(F)F)n3ncc(C(=O)Nc4c(C)nn(Cc5ccccc5Cl)c4C)c3n2)cc1 was read as CYP2C9 activ inactive, CYP2C19 activ inactive, CYP2C9 inhib 89, CYP2C19 inhib inactive and Measles CPE inactive.
Cc1cccc(C2CC(c3ccc(F)cc3)Nc3nc(N)nn32)c1 (centres undefined) was read as CYP2C9 activ inactive, CYP2C19 activ inactive, CYP2C9 inhib inactive, CYP2C19 inhib 58 and Measles CPE inactive.
C=C(C)CNC(=S)Nc1sc2c(c1C(=O)OCC)CC(C)(C)OC2 was read as Measles CPE inactive.
Cc1coc2c1c(C)cc1oc(=O)c(Cc3ccccc3)c(C)c12 was read as CYP2C9 activ inactive, CYP2C19 activ inactive, CYP2C9 inhib inactive, CYP2C19 inhib 53 and Measles CPE inactive.
For Nc1nc(SCC(=O)Nc2ccc(Oc3ccccc3)cc2)n[nH]1 the results were Measles CPE inactive.
CC(c1ccccc1)N1CCn2c(nc3cc(NC(=O)c4cccs4)ccc32)C1 (centres undefined) was read as CYP2C9 activ inactive, CYP2C19 activ inactive, CYP2C9 inhib 84, CYP2C19 inhib inactive and Measles CPE inactive.
COc1ccc(C)cc1S(=O)(=O)N(CC(=O)N1CCOCC1)Cc1ccccc1 was read as CYP2C9 activ inactive, CYP2C19 activ inactive, CYP2C9 inhib inactive, CYP2C19 inhib 66 and Measles CPE inactive.
`CCOC(=O)c1c(C=O)c(C)n(Cc2ccccc2Cl)c1C` gave CYP2C9 activ inactive, CYP2C19 activ inactive, CYP2C9 inhib 94, CYP2C19 inhib 98 and Measles CPE inactive.
For CC(C)NC1CS(=O)(=O)CC1O (centres undefined) the results were CYP2C9 activ inactive, CYP2C19 activ inactive, CYP2C9 inhib inactive, CYP2C19 inhib inactive and Measles CPE inactive.
Screening CN(c1cccc(NC(=O)CN(c2cccc(Cl)c2)S(=O)(=O)c2ccccc2)c1)S(C)(=O)=O returned Measles CPE inactive.
`COc1cc(OC)cc(C(=O)N2CCCc3ccccc32)c1` gave CYP2C9 activ inactive, CYP2C19 activ inactive, CYP2C9 inhib inactive, CYP2C19 inhib 76 and Measles CPE inactive.
Screening O=C(C1=C(c2ccccc2)C(=O)c2ccccc2C1=O)c1ccccc1 returned Measles CPE inactive.
Screening COc1ccc(C2C=C(c3ccc(Br)s3)Nc3ncnn32)cc1OC (centres undefined) returned CYP2C9 activ inactive, CYP2C19 activ inactive, CYP2C9 inhib 50.1, CYP2C19 inhib 97.9 and Measles CPE inactive.
Cn1c(Cc2ccccc2)nnc1SCC(=O)Nc1ccc2c(c1)OCCO2 was read as CYP2C9 activ inactive, CYP2C19 activ inactive, CYP2C9 inhib 74, CYP2C19 inhib 75 and Measles CPE inactive.
Screening O=C(Nc1ccccc1)c1cccc(S(=O)(=O)Oc2ccc([N+](=O)[O-])cc2)c1 returned Measles CPE inactive.
CN1CCN(CC(=O)N/N=C\c2c[nH]c3ccccc23)CC1 was read as Measles CPE inactive.
O=C(NCc1ccco1)C1(S(=O)(=O)c2ccc(Cl)cc2)CC1 was read as CYP2C9 activ inactive, CYP2C19 activ inactive, CYP2C9 inhib inactive, CYP2C19 inhib 73 and Measles CPE inactive.
Cc1ccc(-c2nc3cnccn3c2Nc2ccc3c(c2)OCCO3)o1 was read as CYP2C9 activ inactive, CYP2C19 activ inactive, CYP2C9 inhib 72.5, CYP2C19 inhib 87.4 and Measles CPE inactive.
Screening Cn1cccc1C(=O)OCc1csc(-c2ccccc2)n1 returned CYP2C9 activ inactive, CYP2C19 activ inactive, CYP2C9 inhib inactive, CYP2C19 inhib inactive and Measles CPE inactive.
For COc1ccccc1NC(=S)NCc1ccco1 the results were CYP2C9 activ inactive, CYP2C19 activ inactive, CYP2C9 inhib inactive, CYP2C19 inhib 64 and Measles CPE inactive.
`CCCn1nnnc1SCC(=O)NCc1cccs1` gave CYP2C9 activ inactive, CYP2C19 activ inactive, CYP2C9 inhib inactive, CYP2C19 inhib 73 and Measles CPE inactive.
For COc1ccc(OCc2nc(C#N)c(N3CCN(c4ccc(OC)cc4)CC3)o2)cc1 the results were Measles CPE inactive.
CC(C)(C)C(=O)c1no[n+]([O-])c1/C(=N/O)C(C)(C)C was read as CYP2C9 activ inactive, CYP2C19 activ inactive, CYP2C9 inhib inactive, CYP2C19 inhib 59 and Measles CPE inactive.
For CCOC(=O)c1cnc(SCC(=O)Nc2sc(C)c(C)c2C#N)nc1N the results were CYP2C9 activ inactive, CYP2C19 activ inactive, CYP2C9 inhib 62, CYP2C19 inhib inactive and Measles CPE inactive.
COc1ccc(-c2nc(-c3ccccc3)c(-c3cc([N+](=O)[O-])ccc3C)[nH]2)cc1OC was read as CYP2C9 activ inactive, CYP2C19 activ inactive, CYP2C9 inhib inactive, CYP2C19 inhib inactive and Measles CPE inactive.
